Assay results: PubChem BioAssay (Tox21)
Several values for one entry are separate records, joined by “and”; a condition that tells them apart may be missing. Equal entries are not always repeated. Inconclusive results are not listed. Entries that show only a call come without a potency. Some compounds were tested as several samples or in several runs, with calls that do not always agree. Activity calls are given as the source filed them. Unless noted, calls follow the shape of the full dose curve.

Assays:
[1] = Nuclear factor erythroid 2-related factor 2/antioxidant responsive element (Nrf2/ARE) small molecule agonists: qHTS cell viability counter screen in human keratinocytes (AID 1919968; active = well fitted curve in the direction sought with a large enough effect in the repeat runs; an effect the other way counts as inactive or inconclusive; also: nearly all actives have a fitted effect of over 55% in size; also: potency is read from the fitted curve at half-maximal effect)
Summary of the method: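 KeratinoSens HaCaT cells, 1,500/well, preincubated 5 h, then exposed to compounds in DMSO for 23 h at 37 C/5% CO2. Viability read as CellTiter-Fluor fluorescence after 1 h, in the same wells as the ARE-luciferase read.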

[2] = target: Gonadotropin-releasing hormone receptor (Homo sapiens) (UniProt P30968); experiment: Human gonadotropin-releasing hormone receptor (GnRHR) small molecule agonists, calcium flux assay in GnRHR-HEK293 cells (AID 1920063); also: nearly all actives have a fitted effect of over 35% in size
Sequence of Gonadotropin-releasing hormone receptor (Homo sapiens) (P30968 whole entry, looked up): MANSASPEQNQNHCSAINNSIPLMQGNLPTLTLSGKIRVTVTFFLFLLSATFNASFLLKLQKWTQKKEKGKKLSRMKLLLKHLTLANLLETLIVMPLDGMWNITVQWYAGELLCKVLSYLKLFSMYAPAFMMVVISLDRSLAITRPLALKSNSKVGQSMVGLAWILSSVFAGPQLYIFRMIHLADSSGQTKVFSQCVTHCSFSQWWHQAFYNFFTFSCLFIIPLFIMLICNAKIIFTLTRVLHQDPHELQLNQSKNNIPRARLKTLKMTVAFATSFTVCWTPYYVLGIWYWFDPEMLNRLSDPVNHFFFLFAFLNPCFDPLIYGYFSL
Summary of the method: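 HEK293 cells stably expressing human GnRHR were dye-loaded for 1 h at 37 C. Compound was added in agonist mode and fluorescence (Ex/Em 480/540) recorded kinetically for 3 min. Fifteen concentrations, triplicates.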

[3] = G protein-coupled receptor (GPCR) small molecule agonists, calcium flux assay: HEK293 wild type cell line counter screen (AID 1920065)
Summary of the method: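 Wild-type HEK293 cells plated 18 h, loaded with calcium dye 1 h at 37 C, then compounds added in agonist mode (ATP as positive control). Kinetic fluorescence Ex/Em 480/540 recorded 3 min at 1 sec intervals; 15 concentrations, triplicate.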

[4] = p53 small molecule agonists, cell-based qHTS assay with human liver microsomes (AID 1963577)
Summary of the method: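 p53RE-bla cells, 4,000/well, compound added after 5 h, with human liver microsomes 0.5 mg/mL and NADPH 0.5 mg/mL final; 16 h at 37 C, then LiveBLAzer 2 h RT, fluorescence.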

[5] = p53 small molecule agonists, cell-based qHTS assay with human liver microsomes: qHTS cell viability counter screen (AID 1963579); also: nearly all actives have a fitted effect of over 45% in size; also: potency is read from the fitted curve at half-maximal effect
Summary of the method: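 p53RE-bla cells, 4,000/well, dosed 5 hours after plating, with human liver microsomes (0.5 mg/mL final) plus NADPH (0.5 mg/mL final), 16 hours at 37 C. Viability read as CellTiter-Glo luminescence after 30 min at room temperature.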

[6] = p53 small molecule agonists, cell-based qHTS assay with rat liver microsomes: qHTS cell viability counter screen (AID 1963580); also: nearly all actives have a fitted effect of over 45% in size; also: potency is read from the fitted curve at half-maximal effect
Summary of the method: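 HCT-116 p53RE-bla, 4,000 cells/well, 5 h pre-incubation; cpd + rat liver microsomes 0.5 mg/mL + NADPH 0.5 mg/mL (final); 16 h, 37 C; CellTiter-Glo, 30 min RT; luminescence.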

[7] = p53 small molecule agonists, cell-based qHTS assay: qHTS cell viability counter screen (AID 1963581); also: nearly all actives have a fitted effect of over 45% in size; also: potency is read from the fitted curve at half-maximal effect
Summary of the method: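 p53RE-bla HCT-116 cells, compounds added 5 h after plating and incubated 16 h at 37 C. Cytotoxicity measured in the same wells as intracellular ATP by CellTiter-Glo luminescence after 30 min at room temperature.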

[8] = target: 5-hydroxytryptamine receptor 2A (Homo sapiens) (UniProt P28223); experiment: 5-hydroxytryptamine receptor 2A (HTR2A) small molecule antagonists, cell-based qHTS assay (AID 1963586); also: nearly all actives have a fitted effect of over 45% in size
Sequence of 5-hydroxytryptamine receptor 2A (Homo sapiens) (P28223 whole entry, looked up): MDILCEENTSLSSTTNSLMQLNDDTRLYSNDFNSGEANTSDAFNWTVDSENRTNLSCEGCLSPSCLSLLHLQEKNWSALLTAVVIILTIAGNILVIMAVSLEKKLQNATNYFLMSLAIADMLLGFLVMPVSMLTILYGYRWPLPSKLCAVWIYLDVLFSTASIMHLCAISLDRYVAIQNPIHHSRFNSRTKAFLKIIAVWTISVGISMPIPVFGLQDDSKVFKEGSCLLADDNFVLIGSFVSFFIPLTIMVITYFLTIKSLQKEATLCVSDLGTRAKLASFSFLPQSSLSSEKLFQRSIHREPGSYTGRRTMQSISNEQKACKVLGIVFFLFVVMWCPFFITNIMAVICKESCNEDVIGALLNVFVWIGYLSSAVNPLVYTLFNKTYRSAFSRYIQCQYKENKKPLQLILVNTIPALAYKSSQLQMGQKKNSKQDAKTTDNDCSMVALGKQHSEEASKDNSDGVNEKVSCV
Summary of the method: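 Antagonist-mode intracellular calcium assay: DOI (4 nM) added after 5 min compound pre-incubation at room temperature to dye-loaded HTR2A-CHO cells. Fluorescence followed for 3 min, sampled every second.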

[9] = target: 5-hydroxytryptamine receptor 2A (Homo sapiens) (UniProt P28223); experiment: 5-hydroxytryptamine receptor 2A (HTR2A) small molecule agonists, cell-based qHTS assay (AID 1963587); also: nearly all actives have a fitted effect of over 30% in size
Summary of the method: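 Kinetic calcium-flux fluorescence (2 min, 1 sec intervals) after compound addition in agonist mode. HTR2A-CHO cells were cultured 18 h, then dye-loaded 1 h at 37 C.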

[10] = target: Muscarinic acetylcholine receptor M1 (Homo sapiens) (UniProt P11229); experiment: Cholinergic receptor muscarinic 1 (CHRM1) small molecule antagonists, cell-based qHTS assay (AID 1963588); also: nearly all actives have a fitted effect of over 40% in size
Sequence of Muscarinic acetylcholine receptor M1 (Homo sapiens) (P11229 whole entry, looked up): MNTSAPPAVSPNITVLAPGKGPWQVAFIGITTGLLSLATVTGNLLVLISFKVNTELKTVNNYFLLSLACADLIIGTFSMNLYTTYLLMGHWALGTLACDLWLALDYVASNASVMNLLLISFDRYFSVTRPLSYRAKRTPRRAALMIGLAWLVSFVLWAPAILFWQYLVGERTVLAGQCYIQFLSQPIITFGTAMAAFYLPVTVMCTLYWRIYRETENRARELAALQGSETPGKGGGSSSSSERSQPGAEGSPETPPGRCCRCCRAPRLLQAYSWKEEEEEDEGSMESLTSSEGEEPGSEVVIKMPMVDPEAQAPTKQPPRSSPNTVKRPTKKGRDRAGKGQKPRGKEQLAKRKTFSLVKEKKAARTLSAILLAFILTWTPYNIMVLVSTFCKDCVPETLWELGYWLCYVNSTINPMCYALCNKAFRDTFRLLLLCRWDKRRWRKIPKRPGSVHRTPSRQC
Summary of the method: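 CHRM1-CHO calcium-flux assay, antagonist mode. Cells were seeded 18 h, dye-loaded 1 h at 37 C and given compound for 5 min at RT, then acetylcholine was added at 50nM. FDSS fluorescence was read 3 min; 15 concentrations, three runs.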

[11] = target: Muscarinic acetylcholine receptor M1 (Homo sapiens) (UniProt P11229); experiment: Cholinergic receptor muscarinic 1 (CHRM1) small molecule agonists, cell-based qHTS assay (AID 1963589); also: nearly all actives have a fitted effect of over 35% in size
Summary of the method: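 CHO cells stably expressing human CHRM1 were loaded with calcium dye for 1 h at 37 C, then compound was added in agonist mode. Intracellular calcium fluorescence was followed kinetically at 1 s intervals. Fifteen concentrations were tested in three independent runs.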

[12] = cAMP Responsive Elements (CRE) small molecule agonists, cell-based qHTS assay (AID 1963590)
Summary of the method: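 CRE-bla HEK 293T cells, 2,000/well in DMEM with 10% dialyzed FBS and 25 mM HEPES, pre-incubated 18 h at 37 C, then exposed to compound 3 h at 37 C. Beta-lactamase reporter read with LiveBLAzer B/G FRET substrate after 2 h at room temperature.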

[13] = cAMP Responsive Elements (CRE) small molecule antagonists, cell-based qHTS assay (AID 1963591; active = well fitted inhibition curve with a large enough effect in the signal ratio in the repeat runs, not every such curve was filed as active; the % refers to the signal ratio)
Summary of the method: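 CRE-bla HEK293T cells plated 18 h, then given compound plus NKH477 at 0.25 uM final for 3 h at 37C. Beta-lactamase reporter read with LiveBLAzer B/G FRET substrate after 2 h at room temperature.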

[14] = target: KiSS-1 receptor (Homo sapiens) (UniProt Q969F8); experiment: Human kisspeptin (KISS1R) small molecule agonists, calcium flux assay in KISS1R-HEK293 cells (AID 1920064; active = well fitted curve in the direction sought with a large enough effect in the repeat runs; an effect the other way counts as inactive or inconclusive)
Sequence of KiSS-1 receptor (Homo sapiens) (Q969F8 whole entry, looked up): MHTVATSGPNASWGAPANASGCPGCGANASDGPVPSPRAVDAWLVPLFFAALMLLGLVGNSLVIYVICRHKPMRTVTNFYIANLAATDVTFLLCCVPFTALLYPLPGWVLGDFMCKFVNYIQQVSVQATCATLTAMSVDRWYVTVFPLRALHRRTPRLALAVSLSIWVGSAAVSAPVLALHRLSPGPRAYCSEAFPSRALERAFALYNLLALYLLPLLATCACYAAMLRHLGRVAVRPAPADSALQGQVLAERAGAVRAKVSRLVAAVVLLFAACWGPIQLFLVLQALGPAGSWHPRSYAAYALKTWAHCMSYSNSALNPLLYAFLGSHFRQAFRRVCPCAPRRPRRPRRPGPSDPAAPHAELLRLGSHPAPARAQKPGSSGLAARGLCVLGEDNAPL
Summary of the method: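 HEK293 cells stably expressing human KISS1R were loaded with calcium dye for 1 h at 37 C, then given compound; fluorescence (Ex/Em 480/540) was read kinetically for 3 min. Fifteen concentrations, triplicate.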

[15] = p53 small molecule agonists, cell-based qHTS assay with rat liver microsomes (AID 1963578)
Summary of the method: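 p53RE-bla cells, 4,000/well, pre-incubated 5 h, then given compounds plus rat liver microsomes (0.5 mg/mL final) and NADPH (0.5 mg/mL final). Incubation 16 h at 37 C; beta-lactamase reporter read by LiveBLAzer fluorescence after 2 h at room temperature.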

[16] = p53 small molecule agonists, cell-based qHTS assay (AID 1963582; active = well fitted activation curve with a large enough effect in the signal ratio in the repeat runs, not every such curve was filed as active; the % refers to the signal ratio)
Summary of the method: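 p53RE-bla reporter cells, compounds added in DMSO after 5 h plating, incubated 16 h at 37 C. Beta-lactamase read via 2 h room-temperature LiveBLAzer B/G FRET substrate, fluorescence intensity.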

[17] = target: Beta-2 adrenergic receptor (Homo sapiens) (UniProt P07550); experiment: Adrenergic beta2 receptor (ADRB2) small molecule antagonists, cell-based qHTS assay (AID 1963592); also: series mostly up to about 92 µM; nearly all actives have a fitted effect of over 50% in size
Sequence of Beta-2 adrenergic receptor (Homo sapiens) (P07550 whole entry, looked up): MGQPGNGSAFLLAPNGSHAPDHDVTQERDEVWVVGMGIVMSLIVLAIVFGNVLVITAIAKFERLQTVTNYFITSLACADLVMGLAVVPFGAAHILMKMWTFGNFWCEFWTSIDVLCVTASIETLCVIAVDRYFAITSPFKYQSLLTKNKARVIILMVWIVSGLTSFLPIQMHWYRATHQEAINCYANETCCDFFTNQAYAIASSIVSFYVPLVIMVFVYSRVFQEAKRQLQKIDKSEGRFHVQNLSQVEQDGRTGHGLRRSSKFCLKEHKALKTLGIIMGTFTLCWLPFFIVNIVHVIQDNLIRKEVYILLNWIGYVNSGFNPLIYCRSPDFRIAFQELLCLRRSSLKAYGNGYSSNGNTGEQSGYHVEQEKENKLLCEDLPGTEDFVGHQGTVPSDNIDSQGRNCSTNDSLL
Summary of the method: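 Cells (CHO, stable ADRB2 overexpression) incubated 18-20hr at 37C; compounds added from DMSO; agonist mix (1nM isoproterenol, 100uM IBMX, 25uM Ro-20-1724) added; 0.5hr RT; d2-cAMP and anti-cAMP-cryptate added; 1hr RT; 665/615 nm read.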

[18] = target: Beta-2 adrenergic receptor (Homo sapiens) (UniProt P07550); experiment: Adrenergic beta2 receptor (ADRB2) small molecule agonists, cell-based qHTS assay (AID 1963593);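 also: CHO cells stably overexpressing human ADRB2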
Summary of the method: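 CHO cells stably over-expressing ADRB2 were plated overnight at 37C, then dosed with compounds plus a stimulation mix containing 100uM IBMX and 25uM Ro-20-1724 for 0.5hr at room temperature. cAMP was measured by HTRF competition, 1hr.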

[19] = target: D(2) dopamine receptor (Homo sapiens) (UniProt P14416); experiment: Dopamine D2 receptor (DRD2) small molecule agonists, cell-based qHTS assay (AID 1963594); also: nearly all actives have a fitted effect of over 35% in size
Sequence of D(2) dopamine receptor (Homo sapiens) (P14416 whole entry, looked up): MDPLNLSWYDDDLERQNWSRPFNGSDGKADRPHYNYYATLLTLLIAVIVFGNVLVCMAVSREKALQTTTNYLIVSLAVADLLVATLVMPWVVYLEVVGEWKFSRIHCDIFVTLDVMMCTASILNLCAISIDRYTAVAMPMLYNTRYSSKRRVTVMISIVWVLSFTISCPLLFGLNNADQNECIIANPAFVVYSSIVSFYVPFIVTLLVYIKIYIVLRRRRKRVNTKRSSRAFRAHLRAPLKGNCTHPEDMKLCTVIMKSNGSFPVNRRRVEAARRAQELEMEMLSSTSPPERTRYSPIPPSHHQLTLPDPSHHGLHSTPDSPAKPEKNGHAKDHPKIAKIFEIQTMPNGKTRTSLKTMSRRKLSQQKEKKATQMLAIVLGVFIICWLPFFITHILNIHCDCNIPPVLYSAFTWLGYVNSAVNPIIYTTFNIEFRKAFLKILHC
Summary of the method: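 cAMP accumulation in DRD2-HEK293 cells measured by HTRF after 1 h detection; compounds added 10 min before NKH477 (200nM […]) forskolin-analogue stimulation, 30 min at room temperature, with Ro20-1724 present at 0.1 mM final.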

[20] = target: D(2) dopamine receptor (Homo sapiens) (UniProt P14416); experiment: Dopamine D2 receptor (DRD2) small molecule antagonists, cell-based qHTS assay (AID 1963595; active = well fitted inhibition curve with a large enough effect in the signal ratio in the repeat runs, with a control signal flat; the % refers to the signal ratio)
Summary of the method: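 Cells were plated and grown for 24 h at 37 °C. Ro20-1724 (0.1 mM final) went in first, then compound for 10 min. NKH477 (200 nM) with quinpirole (12 nM) followed for 30 min at RT, then HTRF detection reagents for 1 h.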

Compound | Potency [1] | Potency [2] | Potency [3] | Potency [4] | Potency [5] | Potency [6] | Potency [7] | Potency [8] | Potency [9] | Potency [10] | Potency [11] | Potency [12] | Potency [13] | Potency [14] | Potency [15] | Potency [16] | Potency [17] | Potency [18] | Potency [19] | Potency [20]
O=C1C(Cl)=C(Cl)C(=O)C(Cl)=C1Cl | 27.2 µM (active) and 27.3 µM (active) | inactive | inactive | inactive | 40.8 µM (active) | inactive and 40.8 µM (active) | inactive | inactive | inactive | inactive | inactive | inactive | inactive |  |  |  |  |  |  | 
CNC(=O)NC(O)C(Cl)(Cl)Cl (configuration not stated) | inactive |  | inactive | inactive | inactive | inactive | inactive | inactive | inactive | inactive | inactive | inactive | inactive | inactive | inactive | inactive | inactive | inactive | inactive | 
NC1(c2ccccc2)CCCCC1 | inactive | inactive | inactive | inactive | inactive | inactive | inactive | inactive |  | inactive | inactive | inactive | inactive |  | inactive |  | inactive | inactive | inactive | inactive
CN(C)C(=O)Cl | inactive | inactive | inactive |  |  | inactive | 45.7 µM (active) and inactive | inactive | inactive | inactive | inactive | inactive | inactive |  |  |  |  | inactive | inactive | inactive
